Results taken from PubChem BioAssay AID725 (NMMLSC, 2007).
Fewer than 10 of roughly 1,300 compounds were called active. A selection follows. Values without a mark were called inactive. The rule behind the calls is not given here.

These molecules were tested against N-formyl peptide receptor 2 (Homo sapiens) (UniProt P25090) (assay: FPRL1 fluorescent ligand binding inhibitors, primary screen, selectivity assay for FPR ligand SAR project, cell-based, flow cytometry, HTS counterscreen (AID 725)). Details: FPRL1-expressing cells, active compounds read high, concentration not given here.
Sequence of N-formyl peptide receptor 2 (Homo sapiens) (P25090 whole entry, looked up): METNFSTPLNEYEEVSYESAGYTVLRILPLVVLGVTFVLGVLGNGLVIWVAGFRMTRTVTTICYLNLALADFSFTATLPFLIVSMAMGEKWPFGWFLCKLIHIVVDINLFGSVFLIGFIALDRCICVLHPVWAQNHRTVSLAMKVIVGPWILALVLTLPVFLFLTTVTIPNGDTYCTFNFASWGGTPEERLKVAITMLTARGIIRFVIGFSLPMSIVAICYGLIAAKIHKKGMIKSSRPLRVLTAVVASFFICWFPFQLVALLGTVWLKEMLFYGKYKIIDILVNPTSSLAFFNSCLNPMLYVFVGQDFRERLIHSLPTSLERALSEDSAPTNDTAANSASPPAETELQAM

First: Cc1ccc(C(=O)O)cc1NC(=O)C1C2CCC(C2)C1C(=O)O (centres undefined)
Second: COC(=O)c1c(NC(=O)c2cccc(C)c2)sc2c1CCC(C)C2 (centres undefined)
The inhibition of the first is higher: 3.8% for the first, -8.1% for the second.

First: CN1CCC2(CC1)N=C(c1ccccc1)C(=S)N2C(=O)c1ccc(Cl)cc1
Second: COc1ccc(C2C(C(=O)N3CCCC(C)C3)c3ccccc3C(=O)N2C)cc1 (centres undefined)
The inhibition of the first is lower: -2% for the first, 2.3% for the second.

First: Cc1ccc(C)c(-c2n[nH]n3c2nc(=O)c2ccccc23)c1
Second: COc1cccc(Cn2c(=S)[nH]c3c(oc4ccccc43)c2=O)c1
The inhibition of the first is lower: -23.5% for the first, 3% for the second.

Going from `O=C1c2cccc3cccc(c23)N1S(=O)(=O)c1ccccc1` to `O=C(O)CCN1C(=O)C(=O)/C(=C(/O)c2ccccc2)C1c1ccccc1[N+](=O)[O-]` (centres undefined), the inhibition rises from -5% to 1.1%.

Compared with `CC(C)CCN(Cc1ccco1)C(=O)c1noc2c1CCCC2`, `O=C(c1ccc(F)cc1)N(Cc1ccco1)Cc1ccccc1Cl` is higher in inhibition: -3% for the first, -1.7% for the second.

First: Cc1cccc(N2C(=O)CSC2c2ccc(Br)cc2)c1 (centres undefined)
Second: Cc1ccc(C2/C(=C(\O)c3ccccc3)C(=O)C(=O)N2c2nnc(C)s2)cc1 (centres undefined)
The inhibition of the first is lower: -3.9% for the first, -1.8% for the second.

Compared with `CCOC(=O)c1c(NC(=O)c2cccc(Cl)c2)sc2c1CCCC2`, `COC(=O)c1c(NC(=O)c2ccc(F)cc2)sc(C)c1C` is lower in inhibition: 3.1% for the first, -4.9% for the second.

Compared with `Cc1nnc(N2C(=O)C(O)=C(C(=O)c3ccco3)C2c2ccc(Cl)cc2)s1` (centres undefined), `CCOc1cc(C2C(C(=O)c3ccco3)=C(O)C(=O)N2CC2CCCO2)ccc1O` (centres undefined) is higher in inhibition: 0.1% for the first, 0.5% for the second.

First: CCc1ccc(Oc2c(C(F)(F)F)oc3c(CN4CCOCC4)c(O)ccc3c2=O)cc1
Second: COc1ccc(C2/C(=C(\O)c3ccccc3)C(=O)C(=O)N2CCN2CCOCC2)cc1 (centres undefined)
The inhibition of the first is lower: -5.8% for the first, 0.4% for the second.

Compared with `CCc1cccc(C)c1NC(=S)N(Cc1ccco1)C(C)c1cccs1` (centres undefined), `COc1ccccc1C(=O)NC(C)c1nc2ccccc2n1Cc1ccccc1C` (centres undefined) is higher in inhibition: -5.9% for the first, -0.5% for the second.

Compared with `Cc1ccc(/C(O)=C2\C(=O)C(=O)N(CCN3CCOCC3)C2c2cccs2)cc1` (centres undefined), `Cc1cc(C)cc(N2C(=O)N(c3ccccc3Cl)C3CS(=O)(=O)CC32)c1` (centres undefined) is higher in inhibition: -5.9% for the first, 2.6% for the second.

First: CCOc1ccc(N(C)C(=O)[C@H]2[C@@H]3C[C@@H]4[C@H]2C(=O)O[C@@H]4C3)cc1
Second: Cc1cccc(C(=O)N2c3ncnn3C(c3ccccc3)CC2c2ccccc2)c1 (centres undefined)
The inhibition of the first is higher: 19.5% for the first, -15.7% for the second.
